Source: PubChem BioAssay (National Center for Advancing Translational Sciences (NCATS))
The list is not random: actives were taken first. Their share in the collection is about 21%.
HCV inhibitor: qHTS Assay for Inhibitors of Hepatitis C Virus (HCV); Huh7.5.1 HCVcc-Cre infection, luciferase reporter, 44 h; Potency, µM (top dose mostly 41.8 µM), hits mostly inhibitors; actives 3.4% (n = 340,000); AID 651820, 2012
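Cells (1,000/well) were plated 4 h before compound, then infected with HCVcc-Cre virus (~0.5 moi). After 44 h further culture, infection was read as luciferase luminescence following a 15 min substrate incubation at room temperature.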
Cycloheximide cs: Cycloheximide Counterscreen for Small Molecule Inhibitors of Shiga Toxin; cell reporter, cycloheximide protein synthesis inhibition counterscreen; AID 2314, 2010; actives 12% (n = 300,000); max response, %; in the data active means max response mostly above about 13%, no sharp cut-off; inactive means mostly below about 14%; further: read at 38.3 µM for the half of the compounds with a filed dose
Shiga toxin inh: A qHTS for Small Molecule Inhibitors of Shiga Toxin | Vero cells, Shiga toxin protein synthesis inhibition reporter | inhibition, % at 38.7 µM | actives 9.2% (n = 290,000); in the data active means inhibition mostly above about 28%, no sharp cut-off; inactive means mostly below about 43%
Pf growth 96h: Primary qHTS for delayed death inhibitors of the malarial parasite plastid, 96 hour incubation | P. falciparum luciferase reporter growth, 96 h | Potency, µM (highest dose often 28.7 µM), actives largely listed as inhibitors | actives 6.9% (n = 320,000)
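Two-generation exposure (96 h) targets delayed-death phenotype. Reporter parasites carrying integrated firefly luciferase, in red cells at 2% hematocrit and 0.05% parasitemia final, kept at 37 C, 5% CO2; luminescence loss indicates inhibition.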
Pf growth 48h: Primary qHTS for delayed death inhibitors of the malarial parasite plastid, 48 hour incubation | Potency, µM (highest dose often 28.7 µM), actives largely listed as inhibitors | AID 504832, 2011 | P. falciparum luciferase growth in erythrocytes, 48 h | actives 5.9% (n = 310,000)
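A one-generation exposure of luciferase-tagged malaria parasites in RPMI 1640/Albumax erythrocyte culture, 37 C and 5% CO2. Inhibition is inferred from decreased luminescence after adding detection reagent.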
AMA1 RON2 block: qHTS for Inhibitors of AMA1-RON; Towards Development of Antimalarial Drug Lead: Primary Screen; AlphaScreen AMA1-biotinylated RON2 peptide binding; Potency, µM (doses to about 58.2 µM), usual class: inhibitors; actives 0.2% (n = 360,000); AID 720542, 2013; further: nearly all actives have a fitted effect of over 45% in size
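AMA1 (3D7) with his tag at 25 nM final met compounds first, then biotinylated RON2 peptide at 25 nM; detection used donor plus acceptor beads, 10 µg/mL apiece, read by AlphaScreen after 30 min at room temperature.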
A number is an active result; n = inactive; u = inconclusive; x = no result given; + = active, no number; [ ] = remark or other dose. Unless noted, the call rests on the fitted dose curve; in most records, active means well fitted curve in the direction sought with a large enough effect; inconclusive means small, poorly fitted or top-dose-only effect, or another doubt; inactive means no such curve, though single readings can be large; an effect the other way counts as inactive or inconclusive.

SMILES	HCV inhibitor	Cycloheximide cs	Shiga toxin inh	Pf growth 96h	Pf growth 48h	AMA1 RON2 block
O=C(NCc1ccccc1)C(C1CC1)n1c(-c2cccs2)nc2ccccc21 (stereo not drawn)	x	x	x	x	x	n
CCn1c(NCc2ccccn2)nc2c1c(=O)n(C)c(=O)n2C	n	n	n	n	n	n
O=C(Nc1cc(C(F)(F)F)ccc1Cl)C(NCc1ccccc1)c1ccccc1 (stereo not drawn)	n	n	n	9.28µM	10.4µM	n
CC(C)CCCC(C)C1CC(=O)C2=C3CCC4CC(O)CCC4(C)C3CCC21C (stereo not drawn)	x	x	x	u	n	x
O=C(COC(=O)c1ccc(OC(F)F)cc1)NCc1cccs1	n	x	x	x	x	n
CN(C)c1ccc(NC(=O)CCCc2ccccc2)cc1	n	36	100	x	n	n
O=C(COc1ccc(CNC[C@H]2O[C@@H](n3ccc(=O)[nH]c3=O)[C@H](O)[C@@H]2O)cc1)Nc1ccccn1	x	x	x	x	x	n
CC(C)(C)OC(=O)N1CCCC(C(=O)Nc2ccc(C(=O)NCCc3ccccc3)cc2)C1 (stereo not drawn)	n[8.37 µM]	x	x	x	x	n
O=S(=O)(Nc1ncnc2c1oc1ccccc12)c1ccc(Cl)s1	n	16	n	n	n	n
CN(C)/C=C/C(=O)c1ccc([N+](=O)[O-])c(CS(=O)(=O)c2ccc(Cl)cc2)c1	n	n	n	n	n	n
COC(=O)Nc1nc(-c2cc(Cl)ccc2Cl)cs1	n	n	n	n	n	n
CCCCCNC(=O)Cc1ccc(S(=O)(=O)N2CCOCC2)s1	n	x	x	u	u	n
COC(=O)c1scc(C)c1S(=O)(=O)Nc1ccc(C)cc1	n	n	n	11.7µM	u	n
COc1ccccc1C(=O)Nc1ccc2c(c1)n(C)c(=O)n2C	n	n	n	n	n	n
COc1ccc(-c2[nH]ncc2[C@@H]2C[C@H]3CN(Cc4ccccc4C)C(=O)[C@]34CCCN24)cc1	u	n	n	n	3.3µM	n
CCOC(=O)c1c(-c2ccc(C)o2)csc1NC(=S)NC(=O)c1ccccc1Br	u	n	n	7.4µM	13µM	n
COc1cc(/C=N/NC(=O)CN2CCCCC2)ccc1OCc1ccccc1	n	28	+	n	n	n
CCN1/C(=C/c2cc[n+](CCCS(=O)(=O)[O-])c3ccccc23)Sc2ccccc21	n	n	n	n	n	n
Cc1cc(NCCN2CCCCC2)n2c(nc3ccccc32)c1C#N	7.1µM	n	n	x	u	x
O=C(NCc1cccc(C(F)(F)F)c1)C1C(=O)Nc2ccccc2C(=O)N1C1CCCC1 (stereo not drawn)	x	x	x	x	x	n
O=[N+]([O-])c1ccc(COc2ccc(CNc3ccccc3)cc2)cc1	n	36	n	n	n	n
O=C(/C=C/[C@H]1O[C@@H](n2ccc(=O)[nH]c2=O)[C@H](O)[C@@H]1O)NCC1CCCO1 (stereo partly drawn)	x	x	x	x	x	n
O=C(COC(=O)/C=C/c1cccc(C(F)(F)F)c1)NCc1ccco1	n	x	x	n	n	n
COc1ccc(CC2SC(N)=NC2=O)cc1 (stereo not drawn)	n	n	x	u	n	n
COc1cccc(NC(=O)c2cnc(SC)nc2)c1	n	21	n	n	n	n
SMILES	HCV inhibitor	Cycloheximide cs	Shiga toxin inh	Pf growth 96h	Pf growth 48h	AMA1 RON2 block
O=C(c1ccccc1)N1CCN(c2ccc(NCc3ccc4c(c3)OCO4)cc2)CC1	11µM	n	n	u	n	28µM
O=C(NCc1cccnc1)C(=O)NCC1OCCCN1S(=O)(=O)c1cc(F)ccc1F (stereo not drawn)	x	x	x	x	x	n
Cc1cc([N+](=O)[O-])ccc1NC(=O)CN1C2CCC1CC(NC(=O)NC13CC4CC(CC(C4)C1)C3)C2 (stereo not drawn)	2.5µM	n	n	n	10µM	n
COc1nc(Nc2ccc(OC)c(Cl)c2)nc(OC)n1	u	n	n	n	8.3µM	n
CCOC(=O)c1cc(-c2ccc(OC)cc2OC)nn1-c1ccc(C(=O)O)cc1	n	21	n	u	n	n
CCOC(=O)C1CCCN(C(=O)CN2C(=O)c3ccccc3C2=O)C1 (stereo not drawn)	n	n	n	x	n	n
COC(=O)c1ccc(CSCc2ccc(C#N)cc2)cc1	x	43	75	n	n	x
COc1ccc(CN(CC(=O)NCc2ccco2)C(=O)CNS(=O)(=O)c2ccc(C)cc2)cc1	n	n	n	n	n	n
COC(=O)c1ccc(Cn2cnc3ccccc3c2=O)cc1	n	n	n	u	n	n
CN(Cc1nc(-c2ccccn2)no1)S(=O)(=O)c1ccccc1	u	24	61	n	n	n
COc1cc(OC)cc(C(=O)Nc2ccc(C(=O)Nc3ccccc3OC)cc2)c1	11µM	x	x	x	x	n
Cc1ccsc1/C=C/C(=O)O	n	n	n	n	n	n
C=CCC(C(=O)Oc1c(C(C)(C)C)cc(C)cc1C(C)(C)C)c1ccccc1 (stereo not drawn)	n	x	x	u	u	n
COc1ccc(CN(C)C(c2ccccc2)c2nnnn2-c2ccccc2C)c(OC)c1C (stereo not drawn)	n	n	n	n	u	n
O=C(CC(c1ccccc1)c1ccccc1)Nc1ncn[nH]1	n	n	n	n	n	n
O=C(NCc1nc2ccccc2[nH]1)c1ccco1	n	n	n	n	n	n
COc1ccc(-c2coc3cc(O[C@@H]4O[C@H](CO)[C@@H](O)[C@H](O)[C@H]4O)ccc3c2=O)cc1	n[8.37 µM]	x	x	x	x	n
O=C(Oc1cccnc1)c1ccc([N+](=O)[O-])cc1	n	n	n	u	n	n
Cc1ccc(CNc2ccc(N3CCOCC3)cc2)s1	n	48	93	n	n	n
Nc1ccc(S(=O)(=O)Nc2ccccc2)cc1	x	x	x	n	n	x
COc1cccc(C(=O)Nc2ccc(F)cc2F)c1	n	39	59	n	n	n
O=C(CN(C(=O)Cn1nnc(-c2cccs2)n1)c1ccc2c(c1)OCCO2)NCC1CCCO1 (stereo not drawn)	n	n	n	u	n	n
COc1ccccc1N1CCN(Cc2cc(C)c(C)cc2O)CC1	u	n	n	0.329µM	x	n
CCc1ccc(CNC(=O)C2CC(=O)N(C3CCCC3)C2)cc1 (stereo not drawn)	n	n	n	2.6µM	n	n
O=C(c1cc2cc(F)ccc2[nH]1)N1CCc2ccccc21	n	34	74	u	u	n
Cc1cc(NC(=O)COc2ccc(C)c(C)c2)no1	n	39	65	u	n	n
